Pf growth 96h: P. falciparum growth inhibition at 96 hour, primary screen for plastid delayed-death inhibitors | P. falciparum luciferase reporter growth, 96 h | Potency, µM (series often up to 28.7 µM), most hits filed as inhibitors | actives 6.9% (n = 320,000) | AID 504834
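Plates of compound plus infected erythrocytes (2% hematocrit, 0.05% parasitemia final) incubate 96 hours, 37 C, 5% CO2. Detection reagent added; reduced luminescence from the parasites' luciferase reporter flags inhibition.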
CHX counter: counter-screen hit for Shiga toxin inhibitors, cycloheximide; cell reporter, cycloheximide protein synthesis inhibition counterscreen; max response, %; actives 12% (n = 300,000); AID 2314; in the data active = max response mostly above about 13%, no sharp cut-off; inactive = mostly below about 14%; note: read at 38.3 µM for the half of the compounds with a filed dose
Pf growth 48h: P. falciparum growth inhibition at 48 hours (one generation) | Potency, µM (titrated, usually from 28.7 µM), hits mostly inhibitors | P. falciparum luciferase growth in erythrocytes, 48 h | AID 504832 | actives 5.9% (n = 310,000)
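Compounds are pin-transferred into medium, infected erythrocytes (2% hematocrit, 0.1% parasitemia final) are added, and plates sit one parasite generation at 37 C in 5% CO2. Detection reagent is then added and luminescence measured.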
HCV inh: blocks hepatitis C virus. Huh7.5.1 HCVcc-Cre infection, luciferase reporter, 44 h. Potency, µM (series often up to 41.8 µM), hits mostly inhibitors. actives 3.4% (n = 340,000)
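Cells seeded at 1,000/well and cultured 4 h, then compounds added followed by HCVcc-Cre virus (~0.5 moi). After 44 h further culture, luciferase substrate was added, plates held 15 min at room temperature, and luminescence read for 15 sec.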
Shiga inhibitor: Shiga toxin inhibition | actives 9.2% (n = 290,000) | AID 2315 | Vero cells, Shiga toxin protein synthesis inhibition reporter | inhibition, % at 38.7 µM; in the data active = inhibition mostly above about 28%, no sharp cut-off; inactive = mostly below about 43%
HCMV antiviral: human cytomegalovirus inhibition. HFF cells, HCMV-luciferase reporter, 72 h; hits give low values. activity change, negative = inhibition, % at 57.5 µM. actives 4.5% (n = 410,000). AID 1259415; in the data active = activity change below about -60%; inconclusive = no clear call, values can overlap the other calls; inactive = above about -39%
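Human foreskin fibroblasts infected with luciferase-reporter HCMV at MOI 1 PFU/cell, compounds at two doses. Luciferase measured 72 h post infection; normalized to buffer-only basal and Salinomycin (10uM) controls.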
Large screens that a line does not name were inactive; ! = a repeat was not active. Rows were chosen to be rich in hits. Some 21% of all compounds tested hit in one or more screens of this group. Unless noted, calls come from the whole dose curve; as a rule, active = well fitted inhibition curve with a large enough effect; inconclusive = small, poorly fitted or top-dose-only effect, or another doubt; inactive = no such curve, though single readings can be large or run the other way.

O=C(NCCc1ccccc1)c1ccc2c(c1)N(Cc1ccc(Cl)cc1)C(=O)c1ccccc1S2(=O)=O	none (no result: Pf growth 96h, CHX counter, Pf growth 48h, HCV inh, Shiga inhibitor)
CCc1nnc(NC(=O)Nc2ccc(OC)cc2)s1	CHX counter 24.0 (no result: Pf growth 48h)
COC(=O)C1=C(C)NC2=C(C(=O)CCC2)C1c1cn(Cc2ccc(Cl)cc2Cl)nc1-c1ccccc1 (stereo not drawn)	Pf growth 96h 1.85µM, Pf growth 48h 2.62µM, HCV inh inconclusive, HCMV antiviral -60.7
Cc1ccc(-n2nc3c(=O)n(CCCC(=O)N4CCCCC4)nc(C)c3c2C)cc1	Pf growth 96h inconclusive, Pf growth 48h 9.3µM
OC(CN1CCOCC1)Cn1c2c(c3ccccc31)CCCC2 (stereo not drawn)	none
COc1ccc(CCC(=O)Nc2nccs2)cc1OC	none
CCCCNC(=O)C1c2cc(OC)c(OC)cc2C(=O)N(C)C1c1cccs1 (stereo not drawn)	Pf growth 96h 2.08µM
CC(C)c1ccc(N(C(=O)c2snc(C(N)=O)c2N)C(C(=O)NC2CCCC2)c2ccncc2)cc1 (stereo not drawn)	CHX counter 15.2, Pf growth 48h inconclusive, HCV inh inconclusive
CC(CCc1ccccc1)N(C)CC(O)c1cccc([N+](=O)[O-])c1 (stereo not drawn)	Pf growth 96h inconclusive, Pf growth 48h inconclusive
C/C(Cn1cnc([N+](=O)[O-])n1)=N\NC(=O)c1ccncc1	none
CCc1ccccc1-n1nnc(-c2ccccc2)n1	HCMV antiviral inconclusive
Cc1c(-c2cccc(NC(=O)Nc3ccccc3)c2)nc2ncccn12	none (no result: Pf growth 96h, CHX counter, Pf growth 48h, HCV inh, Shiga inhibitor)
CC(C)(C)Nc1nc(OCC(F)(F)F)nc(OCC(F)(F)F)n1	Pf growth 96h inconclusive, CHX counter 12.9, Shiga inhibitor 31.3
CCOP(=S)(OCC)SCC(=O)NC(C)(CC)C(=O)O (stereo not drawn)	Pf growth 96h 7.4µM (no result: Pf growth 48h)
Cc1ccc(/C(=C\CN2CCCC2)c2ccccn2)cc1	Pf growth 96h 13.5µM!
C=C(C)C(=O)OC1(C(F)(F)F)Oc2cc(C)ccc2NC1=O (stereo not drawn)	CHX counter 56, Pf growth 48h inconclusive, Shiga inhibitor 93, HCMV antiviral -95
COc1ccc(NC(=O)CC2C(=O)N(c3ccc(C)cc3)C(=O)N2CCc2ccccc2)cc1 (stereo not drawn)	none (no result: Pf growth 96h, CHX counter, Pf growth 48h, HCV inh, Shiga inhibitor)
CCOc1ccc(NS(=O)(=O)c2cccc(C(=O)NCC3(N(C)C)CCCCC3)c2)cc1	Pf growth 96h inconclusive, Pf growth 48h inconclusive, HCV inh inconclusive (no result: CHX counter, Shiga inhibitor)
Cn1cc([N+](=O)[O-])c(C(=O)Nc2nccs2)n1	CHX counter 30.4, HCV inh inconclusive, HCMV antiviral -96.1
COc1ccccc1/C=C/C1(C(=O)NC2CCCC2)CC(=O)N1c1ccc(C)cc1 (stereo not drawn)	Pf growth 48h inconclusive, HCV inh inconclusive, HCMV antiviral -98
CCOC(=O)C(=NC(C)(C)C)NNc1cc(Cl)ccc1Cl	Pf growth 96h 9.3µM, Pf growth 48h inconclusive
CCCCNCC1C(Oc2ccc(Cl)cc2)C(=O)N1c1ccccc1C (stereo not drawn)	Pf growth 48h 15µM, HCV inh inconclusive, HCMV antiviral -79
C[C@]12CCC3C(CC[C@@H]4CC(=O)CC[C@]34C)C1CC[C@@H]2O (stereo partly drawn)	none (no result: Pf growth 96h, CHX counter, Pf growth 48h, Shiga inhibitor)
C/C(Cn1cnc([N+](=O)[O-])n1)=N\NC(=O)c1ccc(F)cc1	Pf growth 96h inconclusive, CHX counter 25, Shiga inhibitor 41
CCOC(=O)c1ccc(N2C(=O)c3n[nH]c(-c4ccco4)c3C2c2ccc(F)cc2)cc1 (stereo not drawn)	HCMV antiviral -88.5 (no result: Pf growth 96h, CHX counter, Pf growth 48h, HCV inh, Shiga inhibitor)
CC(COc1ccccc1)N1CCC(CO)(Cc2ccccc2)CC1 (stereo not drawn)	Pf growth 48h inconclusive
Cc1cccc(N2CCN(C(=O)COc3cc4oc(=O)cc(C)c4cc3Cl)CC2)c1C	none
COC(=O)COc1ccc(-n2cnnn2)cc1	none
O=C(NCc1ccccc1)c1onc(CS(=O)(=O)c2ccccn2)c1C(=O)NCc1ccccc1	Pf growth 96h inconclusive, Pf growth 48h inconclusive (no result: CHX counter, Shiga inhibitor)
CC12Nc3ccccc3C(=O)N1Cc1cnnn1-c1cc3c(cc12)OCO3 (stereo not drawn)	none (no result: Pf growth 96h, CHX counter, Pf growth 48h, HCV inh, Shiga inhibitor)
CC1(C)CC(=O)C(N=Nc2cc(Cl)c(Cl)c(Cl)c2)=C(O)C1	none (no result: Pf growth 48h)
COc1ccc(-n2c(/C=C/c3ccc(O)cc3)nc3ccccc3c2=O)cc1	Pf growth 48h inconclusive, HCV inh inconclusive, HCMV antiviral inconclusive
